Test results from PubChem BioAssay (NCATS).
Inconclusive results are not listed. A call without a number means that no potency is given here. Calls of active or inactive are those of the source. Unless noted, the call rests on the fitted dose curve; in most records, active means well fitted curve in the direction sought with a large enough effect; inconclusive means small, poorly fitted or top-dose-only effect, or another doubt; inactive means no such curve, though single readings can be large; an effect the other way counts as inactive or inconclusive.

Tests used:
[1] = NS1 protein of Zika virus - qHTS assay to identify small molecule inhibitors in human HEK 293 cells (AID 1347053); further: nearly all actives have a fitted effect of over 55% in size; further: potency means the concentration at half of the fitted maximal effect
Summary of the method: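 Read-out is a two-antibody TR-FRET for ZIKV NS1, normalized between uninfected cells and infected cells. Compound added 1 h before MR766 infection at MOI 0.5; human HEK 293 cells incubated 24 h, 37 C.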

[2] = qHTS for Inhibitors of the Functional Ribonucleoprotein Complex (vRNP) of Lassa (LASV) Arenavirus: LASV Primary Screen - GLuc reporter signal (AID 1347082; calls by dose curve; tested in HEK293 reporter line; further: series mostly up to about 57 µM; nearly all actives have a fitted effect of over 60% in size)
[3] = qHTS for Inhibitors of the Functional Ribonucleoprotein Complex (vRNP) of Lassa (LASV) Arenavirus: Viability assay - alamar blue signal for LASV Primary Screen (AID 1347083; calls by dose curve; tested in HEK293 reporter line; further: series mostly up to about 57 µM; nearly all actives have a fitted effect of over 80% in size)
[4] = qHTS for Inhibitors of the Functional Ribonucleoprotein Complex (vRNP) of Lymphocytic Choriomeningitis Arenaviruses (LCMV): Viability assay - alamar blue signal for LCMV Primary Screen (AID 1347085; calls by dose curve; tested in HEK293 reporter line; further: series mostly up to about 57 µM; nearly all actives have a fitted effect of over 80% in size)
[5] = molecular target: Nucleoprotein (Lymphocytic choriomeningitis virus (strain Armstrong)) (UniProt P09992); assay: qHTS for Inhibitors of the Functional Ribonucleoprotein Complex (vRNP) of Lymphocytic Choriomeningitis Arenaviruses (LCMV): LCMV Primary Screen - GLuc reporter signal (AID 1347086; calls by dose curve; further: series mostly up to about 57 µM; nearly all actives have a fitted effect of over 70% in size)
[6] = qHTS of pediatric cancer cell lines to identify multiple opportunities for drug repurposing: Primary screen for TC32 cells (AID 1347089); further: nearly all actives have a fitted effect of over 60% in size; further: potency means the concentration at half of the fitted maximal effect
Summary of the method: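 Measured quantity: luminescence from CellTiter-Glo, reflecting metabolically active TC32 cells following 48 h of compound. Curves came straight from multi-point titrations, with 8 or 11 points in primary and 11 in confirmatory screening.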

[7] = qHTS of pediatric cancer cell lines to identify multiple opportunities for drug repurposing: Primary screen for DAOY cells (AID 1347090); further: nearly all actives have a fitted effect of over 55% in size; further: potency means the concentration at half of the fitted maximal effect
Summary of the method: (§1)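 Cell viability, CellTiter-Glo luminescence; 500-1,000 cells/well, 8- or 11-point titration, 48 h compound exposure at 37 degrees C, 5% CO2. Controls: DMSO neutral, bortezomib 2.3 µM final as positive.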

[8] = qHTS of pediatric cancer cell lines to identify multiple opportunities for drug repurposing: Primary screen for A673 cells (AID 1347092); further: nearly all actives have a fitted effect of over 45% in size; further: potency means the concentration at half of the fitted maximal effect
Summary of the method: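 Cells are plated, rested 5 h, dosed by pintool, incubated 48 h, then lysed with CellTiter-Glo and read by luminescence. DMSO is the neutral control; bortezomib at 2.3 uM final is the positive control.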

[9] = qHTS of pediatric cancer cell lines to identify multiple opportunities for drug repurposing: Primary screen for SK-N-MC cells (AID 1347093); further: potency means the concentration at half of the fitted maximal effect
Summary of the method: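 Metabolically active cells were quantified by ATP-dependent luminescence (CellTiter-Glo, 15 min at room temperature) following 48 h treatment. Cells had been plated at 500-1,000 per well and settled for 5 h beforehand.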

[10] = qHTS of pediatric cancer cell lines to identify multiple opportunities for drug repurposing: Primary screen for BT-37 cells (AID 1347094); further: potency means the concentration at half of the fitted maximal effect
Summary of the method: (§2)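 Plated cells (500-1,000 per well, growth media) were allowed to settle for 5 hours, treated with compound dilutions for 48 hours, then lysed with CellTiter-Glo for 15 min at room temperature before luminescence reading.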

[11] = qHTS of pediatric cancer cell lines to identify multiple opportunities for drug repurposing: Primary screen for NB-EBc1 cells (AID 1347095)
Summary of the method: as §2

[12] = qHTS of pediatric cancer cell lines to identify multiple opportunities for drug repurposing: Primary screen for SJ-GBM2 cells (AID 1347091); further: potency means the concentration at half of the fitted maximal effect
Summary of the method: as §1

[13] = qHTS of pediatric cancer cell lines to identify multiple opportunities for drug repurposing: Primary screen for U-2 OS cells (AID 1347096); further: nearly all actives have a fitted effect of over 50% in size
Summary of the method: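 Cells (500-1,000/well) rested 5 h, then received compounds for 48 h; metabolically active cells were measured by CellTiter-Glo luminescence. Final concentrations spanned up to 46 µM (MIPE, 11-point) or 0.59 nM-46 µM (NPC, 8-point) in primary screens, 11-point in follow-ups.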

Sequence of Nucleoprotein (Lymphocytic choriomeningitis virus (strain Armstrong)) (P09992 whole entry, looked up): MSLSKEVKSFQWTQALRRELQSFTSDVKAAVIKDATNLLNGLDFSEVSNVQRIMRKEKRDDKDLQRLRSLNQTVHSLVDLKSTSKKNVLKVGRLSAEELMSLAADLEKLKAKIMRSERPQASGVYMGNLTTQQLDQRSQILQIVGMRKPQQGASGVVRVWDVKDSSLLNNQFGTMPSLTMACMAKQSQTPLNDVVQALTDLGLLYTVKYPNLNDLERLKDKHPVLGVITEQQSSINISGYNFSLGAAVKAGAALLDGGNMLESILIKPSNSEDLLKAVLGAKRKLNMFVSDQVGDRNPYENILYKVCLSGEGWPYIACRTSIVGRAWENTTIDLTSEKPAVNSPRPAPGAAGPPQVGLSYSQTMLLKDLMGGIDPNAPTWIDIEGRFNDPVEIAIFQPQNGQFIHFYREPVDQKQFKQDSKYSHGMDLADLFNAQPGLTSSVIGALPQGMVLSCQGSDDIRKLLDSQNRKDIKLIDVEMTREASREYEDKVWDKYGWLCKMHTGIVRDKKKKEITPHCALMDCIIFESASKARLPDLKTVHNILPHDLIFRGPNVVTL

Compound | Potency [1] | Potency [2] | Potency [3] | Potency [4] | Potency [5] | Potency [6] | Potency [7] | Potency [8] | Potency [9] | Potency [10] | Potency [11] | Potency [12] | Potency [13]
CN1C2CCC(C)(C)C1CC(OC(=O)C(O)(c1cccs1)c1cccs1)C2 (stereo unspecified) | inactive | inactive | inactive | inactive | inactive | inactive | inactive | inactive | inactive | inactive | inactive | – | –
CN1C(=O)CN=C(c2ccccc2)c2cc(Cl)ccc21 | inactive | inactive | inactive | inactive | inactive | inactive | inactive | – | inactive | inactive | inactive | inactive | inactive
COc1cc(CC(C)N)c(OC)cc1Br (stereo unspecified) | inactive | inactive | – | – | inactive | – | inactive | – | 44.9 µM (active) | – | – | inactive | inactive
O=C1NCN(c2ccccc2)C12CCN(CCCOc1ccc(F)cc1)CC2 | inactive | inactive | inactive | inactive | inactive | inactive | inactive | inactive | inactive | 17.4 µM (active) | inactive | – | inactive
NC(=O)C1(N2CCCCC2)CCN(CCCN2c3ccccc3CCc3ccc(Cl)cc32)CC1 | – | inactive | – | – | – | – | – | – | – | – | – | – | –
CCC(=O)C(CCN(C)C)(c1ccccc1)c1ccccc1 | inactive | inactive | inactive | – | – | inactive | inactive | inactive | inactive | inactive | inactive | inactive | inactive
Oc1ccc2[nH]cc(CCCCN3CC=C(c4ccccc4)CC3)c2c1 | inactive | inactive | inactive | inactive | inactive | – | inactive | – | – | – | – | – | inactive
CC(C)(C)OC(=O)c1ncn2c1[C@@H]1CCCN1C(=O)c1c(Br)cccc1-2 | inactive | inactive | inactive | inactive | – | inactive | inactive | inactive | inactive | inactive | inactive | inactive | inactive
CC1COC2(c3ccccc3Cl)c3cc(Cl)ccc3NC(=O)CN12 (stereo unspecified) | inactive | inactive | inactive | inactive | inactive | inactive | inactive | inactive | inactive | inactive | inactive | – | inactive
CC(=O)OC1(c2ccccc2)CCN(CCc2ccccc2)CC1 | inactive | inactive | inactive | inactive | inactive | inactive | inactive | – | – | – | – | – | inactive
CN1[C@@H]2CC[C@H]1CC(OC(=O)c1cc(Cl)cc(Cl)c1)C2 (stereo partly specified) | inactive | inactive | inactive | inactive | inactive | inactive | – | – | 0.001 µM (active) | – | inactive | inactive | inactive
c1ccc2c(c1)Sc1ccccc1N2CC1CN2CCC1CC2 (stereo unspecified) | 3.16 µM (active) | inactive | – | – | – | – | – | 13.3 µM (active) | – | 27.6 µM (active) | inactive | 23.7 µM (active) | –
CC[C@H](O)C(C[C@H](C)N(C)C)(c1ccccc1)c1ccccc1 | inactive | – | – | – | – | inactive | – | – | 62.3 µM (active) | inactive | inactive | inactive | –
O=C(NC(=O)c1c(F)cccc1F)Nc1cc(Cl)c(OC(F)(F)C(F)C(F)(F)F)cc1Cl (stereo unspecified) | inactive | inactive | inactive | inactive | inactive | inactive | inactive | inactive | inactive | – | inactive | – | –
CCC(OC(C)=O)C(CC(C)NC)(c1ccccc1)c1ccccc1 (stereo unspecified) | inactive | inactive | – | – | – | – | – | 27.6 µM (active) | 31 µM (active) | 35.9 µM (active) | inactive | – | –
Cc1ccc2c(Br)cc(Br)c(O)c2n1 | – | inactive | – | – | – | – | – | – | – | – | – | – | –
O=C(CCl)c1ccc(Cl)cc1Cl | inactive | inactive | inactive | inactive | inactive | inactive | – | 26.6 µM (active) | – | – | – | – | inactive
CC1Sc2c(C(=O)O)c(=O)c3cc(F)c(N4CCNCC4)cc3n21 (stereo unspecified) | inactive | inactive | inactive | inactive | inactive | inactive | inactive | – | – | inactive | inactive | inactive | inactive
CC[n+]1c(-c2ccccc2)c2cc(N)ccc2c2ccc(N)cc21 | inactive | – | – | – | – | 8.36 µM (active) | 0.841 µM (active) | 3.35 µM (active) | 2.11 µM (active) | 2.46 µM (active) | – | 2.66 µM (active) | –
COc1ccc2c(C(=O)c3ccc(Cl)cc3)c(C)n(CC(=O)O)c2c1 | inactive | – | – | – | – | – | 21.1 µM (active) | – | 8.41 µM (active) | inactive | – | inactive | inactive
COc1cc(CC(C)N)cc2c1OCO2 (stereo unspecified) | inactive | inactive | inactive | inactive | inactive | inactive | inactive | – | inactive | inactive | inactive | inactive | inactive
